# Test results as given in PubChem BioAssay (NCI).
# The panel holds about 83,000 compounds, 20% with a hit somewhere; the sample as a whole holds those more often.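 Note: values are percent growth. 100 is the growth of untreated cells, values between 100 and 0 indicate rising inhibition; between -100 and 0 indicates cell death.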 A number with no mark means an inactive call. The source made the active and inactive calls. How the source made its calls: active means growth percent below 10; inactive means the rest.
# Test system: 786-0 renal
# Assay: NCI-60 one-dose screen, 48 h (100 = growth as untreated, 0 = no growth, -100 = all killed)
# Details: 10 µM
row,SMILES,growth
1,O=C(NO)c1ccc(Cn2ccc3c(Nc4ccccc4)ncnc32)cc1,31%
2,N#Cc1ccc(-c2nn(-c3ccc(C(=O)O)cc3)cc2CNc2cccc(Br)c2)cc1,45%
3,O=C(c1ccc(Cl)cc1)C1[C@H](c2ccccc2Br)[C@@H](c2ccccc2)NC12C(=O)Nc1ccccc12 (some centres not stated),16.3%
4,CC1(C)CC[C@]2(C(=O)Nc3ccccc3)CC[C@]3(C)C(=CC[C@@H]4[C@@]5(C)CC[C@H](N)C(C)(C)[C@@H]5CC[C@]43C)[C@H]2C1,65.3%
5,CC(=C(c1ccc(OCCCN(C)C)cc1)c1ccc(OCCCN(C)C)cc1)c1ccccc1,-44% (active)
6,Cc1ccc(/C=C/C(=O)c2ccc(S(=O)(=O)NCCNc3nc(Nc4ccc(F)cc4)nc(N(C)C)n3)cc2)cc1,-32% (active)
7,COc1ccc(C(=O)Nc2sc3c(c2C#N)CCC(=O)C3)cc1C(F)(F)F,7.91% (active)
8,COc1ccc2nc(Cl)c(-c3cc(-c4ccccc4)nc(=S)[nH]3)cc2c1,78%
9,Cc1ccc(-c2cc(C(=O)N=Nc3c(O)[nH]c4ccccc34)c3ccccc3n2)cc1,35.8%
10,C#Cc1ccc(S(=O)(=O)Nc2cccc(-c3csc(NC(C)=O)n3)c2)cc1,88.2%
11,CC(C)C1=C[C@@]23CC[C@@H]4[C@](C)(CCC[C@]4(C)C(=O)NCc4ccccc4)[C@H]2C[C@@H]1[C@H]1C(=O)CCC(=O)[C@H]13,87.2%
12,COc1ccc(C(=O)NC(=S)N2CCN(c3ncnc4c3cnn4-c3ccccc3)CC2)cc1,82.8%
13,C[C@H]1[C@H](C)CC[C@]2(COC(=O)CCC(=O)NCC#CCN3CCNCC3)CC[C@]3(C)C(=CC[C@@H]4[C@@]5(C)CCCNC(C)(C)[C@@H]5CC[C@]43C)[C@H]12,55.1%
14,CC[C@@]1(O)C(=O)OCc2c1cc1n(c2=O)Cc2c-1nc1cc(F)c(C)c3c1c2[C@@H](N)CC3,5.22% (active)
15,Cc1cccc2cc(-c3cc(-c4ccccc4)nc(=S)[nH]3)c(Cl)nc12,97.7%
16,Cc1ccc(CNC(=O)Cc2ccc3c(c2)CN(C2CCC(=O)NC2=O)C3=O)cc1 (configuration not stated),0.61% (active)
17,CONC[C@]1(C)C=C2C(=O)[C@](C)(O)C3(CC3)C(C)=C2[C@H]1O,5.71% (active)
18,CC1(C)CC[C@]2(C(=O)N3CCOCC3)CC[C@]3(C)C(=CC[C@@H]4[C@@]5(C)CC[C@H](NCO)C(C)(C)[C@@H]5CC[C@]43C)[C@H]2C1,-88.2% (active)
19,NS(=O)(=O)c1ccc(N=Nc2c(O)n(CC(=O)Nc3ccccc3Br)c3ccccc23)cc1,20.1%

row,SMILES,growth
1,CNC(=O)c1cccc(N2CCc3c2ccc(NC(=O)Nc2ccc(N4CCN(C)CC4)c(C(F)(F)F)c2)c3F)c1,-95.6% (active)
2,O=C(NCCCCC(c1ccc(F)cc1)c1ccc(F)cc1)NCCCc1cccnc1,47.7%
3,CC(=O)Nc1ccc(-c2cn(-c3cccc(C(=O)Nc4ccc(Cl)c(C(F)(F)F)c4)c3)nn2)cn1,-34.4% (active)
4,CCCS(=O)(=O)c1oc(-c2ccc(F)cc2)nc1S(=O)(=O)c1ccc(F)cc1,-52.2% (active)
5,O=C(Cn1nc(-c2ccccc2)ccc1=O)NN1C(=O)c2ccccc2C1=O,103%
6,CC(=O)NCC1=C(C)C=C2C(=O)[C@](C)(O)C3(CC3)C(C)=C21,-40.8% (active)
7,CCN1CCN(Cc2ccc(C(=O)Nc3cccc(-c4cn(-c5ccc6oc(=O)ccc6c5)nn4)c3)cc2C(F)(F)F)CC1,-100% (active)
8,CCOP(=O)(OCC)O[C@H]1CCC(=O)[C@@H]2[C@H]1[C@H]1C[C@@H]3[C@@]4(C)CCCC(C)(C(=O)OC)[C@@H]4CC[C@@]23C=C1C(C)C (some centres not stated),63.3%
9,O=C1Nc2ccc(F)cc2/C1=C/c1cccc(OCc2ccccn2)c1,56%
10,CC1=N/C(=C\c2ccc(N(C)C)cc2)C(=O)N1CCc1ccc(S(N)(=O)=O)cc1,101%
11,O=C(Nc1ccc(I)cc1F)c1cc(-c2ccc(F)cc2F)ccc1O,16.7%
12,C/C(=N\NC(N)=S)c1ccc(Nc2nc(SC(C)C)nc(-c3ccccc3)c2C#N)cc1,18.2%
13,COc1ccc2c(c1)N=C(C(=O)O)/C2=C/c1sc(Nc2ccc(O)cc2)nc1O,78.9%
14,COc1cc(-c2nc3cc(Cl)c(Cl)cc3[nH]2)ccc1OCc1nnc(-c2ccc(Br)cc2)o1,-31% (active)
15,Cc1ccc(NC(=O)c2ccc(-n3c(=O)[nH]c4ccccc4c3=O)cc2)cc1,36.7%
16,CC(=C(c1ccc(OCCN2CCCCC2)cc1)c1ccc(OCCN2CCCCC2)cc1)c1ccccc1,-35.8% (active)
17,CCCCCc1ccc(S(=O)(=O)N(C(C)=O)c2cc(-c3csc(N(C)C(C)=O)n3)ccc2N2CCN(C)CC2)cc1,-16.2% (active)
18,COc1cc2c3c(n(CCCNC(C)C)c(=O)c2cc1OC)-c1nc2c(cc1C3=O)OCO2,-78.3% (active)
